# Screens (PubChem BioAssay)
# ELG1 repair inh – inhibitors of ELG1-dependent DNA repair in HEK293T cells | HEK293T ELG1-luciferase reporter, luminescence, 16 h; DNA damage induced by 5-fluorouridine | Potency, µM (series often up to 46.1 µM), usual class: inhibitors | hit rate 2.3% among 330,000; further: nearly all actives have a fitted effect of over 55% in size
#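 Reporter activity after DNA damage by 5-fluorouridine is monitored. Compound-treated cells incubate 16 hr at 37 °C, then ONE-Glo is added for 30 min before luminescence reading.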
# NPC1 prom act – activators of NPC1 promoter. Huh7 NPC1 promoter luciferase reporter, 24 h. hit rate 2.4% among 320,000. Potency, µM (top dose mostly 9.22 µM), usual class: activators; further: nearly all actives have a fitted effect of over 60% in size
#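 Huh7 reporter cells (NPC1 promoter driving luciferase) are dosed with compound for 24 h at 37 °C, 5% CO2; luciferase detection reagent is then added and luminescence measured after 10 min at ambient temperature.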
# FLuc counter – inhibits or activates purified firefly luciferase, miR-21 counter-screen. purified FLuc, Km substrates, luminescence inhibition. Potency, µM (highest dose often 57.5 µM), usual class: inhibitors. hit rate 6.9% among 360,000. AID 588342; further: nearly all actives have a fitted effect of over 55% in size
# Target sequence (P08659 whole entry, looked up): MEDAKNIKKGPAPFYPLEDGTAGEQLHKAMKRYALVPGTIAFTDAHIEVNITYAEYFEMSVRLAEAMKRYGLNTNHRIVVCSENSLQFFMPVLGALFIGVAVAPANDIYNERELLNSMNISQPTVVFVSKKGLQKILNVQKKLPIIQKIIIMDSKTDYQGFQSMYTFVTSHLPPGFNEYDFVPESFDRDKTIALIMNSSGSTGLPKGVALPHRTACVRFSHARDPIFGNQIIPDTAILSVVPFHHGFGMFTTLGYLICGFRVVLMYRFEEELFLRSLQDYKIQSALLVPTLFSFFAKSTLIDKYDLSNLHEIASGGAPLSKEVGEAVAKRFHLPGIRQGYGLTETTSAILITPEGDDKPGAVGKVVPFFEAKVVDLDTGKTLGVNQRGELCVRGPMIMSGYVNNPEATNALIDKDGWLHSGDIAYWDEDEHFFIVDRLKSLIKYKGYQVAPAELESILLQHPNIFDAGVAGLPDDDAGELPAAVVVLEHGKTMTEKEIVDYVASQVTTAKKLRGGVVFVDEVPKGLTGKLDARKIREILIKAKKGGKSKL
#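 Purified P. pyralis luciferase (10nM final) with 10uM D-luciferin and 10uM ATP (Km levels) in 50mM Tris acetate pH 7.5, 10mM Mg acetate, 0.01% Tween-20, 0.05% BSA; qHTS 6-point titration, ~60 µM downward; luminescence read.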
# SMN2 splice up – increases expression of the SMN2 splice variant; HEK293 SMN2-luciferase splicing reporter, luminescence, 30-36 h; Potency, µM (top dose mostly 46.1 µM), usual class: activators; hit rate 2.8% among 210,000; AID 1458; further: nearly all actives have a fitted effect of over 55% in size
#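 HEK293 cells carry an SMN2 minigene-luciferase reporter in which exon 7 inclusion puts luciferase in frame. Cells were seeded at 2000 cells/well, attached for 10-12 hours, then exposed to compounds for 30-36 hours at 37C before ONE-Glo luminescence.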
# Rab9 prom act – activates the Rab9 promoter; Huh7 Rab9 promoter-luciferase reporter, luminescence, 24 h; Potency, µM (top dose mostly 9.22 µM), actives largely listed as activators; hit rate 2.8% among 320,000; AID 485297; further: nearly all actives have a fitted effect of over 60% in size
#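 Promoter activation is measured as luciferase luminescence in Huh7 cells stably transfected with a Rab9 promoter–luciferase construct, following 24 h compound exposure at 37 °C and 10 min reagent incubation at ambient temperature.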
# ELG1 genotoxic – inducers of genotoxicity in HEK293T ELG1-luciferase cells; HEK293T ELG1-luciferase reporter, luminescence, 16 h; AID 504466; Potency, µM (highest dose often 46 µM), most hits filed as activators; hit rate 1.3% among 330,000; further: nearly all actives have a fitted effect of over 60% in size
#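 16 hr compound incubation (37 °C, 5% CO2) of HEK293T cells carrying luciferase-tagged ELG1; luciferase then measured by ONE-Glo luminescence after 30 min at RT.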
# Hits are given with their value; n = inactive; u = inconclusive; x = not tested or not shown; [ ] = dose if it differs, or a comment. A selection: hits, their analogues and other compounds. The true share with any hit is near 9.2%. The call rests on the fitted dose curve; in most records, active means well fitted curve in the direction sought with a large enough effect; inconclusive means small, poorly fitted or top-dose-only effect, or another doubt; inactive means no such curve, though single readings can be large; an effect the other way counts as inactive or inconclusive.
SMILES,ELG1 repair inh,NPC1 prom act,FLuc counter,SMN2 splice up,Rab9 prom act,ELG1 genotoxic
O=C(N/N=C/c1cc(Br)cs1)c1ccc2c(c1)OCCO2,u,n,1.3µM,x,u,n
Cc1cccc(C)c1NC(=O)c1ccc(N2CCCC2=O)cc1,n,n,n,x,n,n
Cn1cccc1/C=N/NC(=O)c1cc2ccccc2cc1O,u,u,19µM,x,u,u
COc1ccc(C(=O)N=c2sc3ccccc3n2C)cc1,u,3.2µM,1.7µM,2.5µM,2.5µM,u
COc1ccc(/C=N/Nc2cc(C)nc(-n3nc(C)cc3C)n2)cc1,8.2µM,n,17µM,n,n,n
CCOc1cccc(CN(C)CC2CCCN(CCc3ccc(Cl)cc3)C2)c1O (stereo unspecified),n,n,n,x,n,n
c1ccc(-c2cn(C[C@H]3CC[C@@H]([C@@H]4CC[C@H](Cn5cc(-c6ccccc6)nn5)O4)O3)nn2)cc1,n,n,n,x,n,n
CCc1ccccc1NC(=O)CSc1ncc2c(n1)-c1ccccc1N(C)S2(=O)=O,x,x,n,x,x,x
Cc1ccc2nc(-c3ccc(SCC(=O)O)nc3)[nH]c2c1,u,n,5.4µM,n,n,n
Cc1ccccc1N=Nc1c(C)[nH]n(-c2ccccc2)c1=O,n,n,u,x,n,n
N=C(c1ccc([N+](=O)[O-])cc1)N1CCCCCC1,n,n,n,n,n,n
COc1ccccc1/C=N/NC(=O)c1cccc(OC(F)(F)C(F)F)c1,n,n,12µM,n,n,n
N#Cc1ccccc1COc1ccc(/C=C/C(=O)O)cc1,n,n,2.4µM,n,n,n
O=C(O)c1ccccc1-c1ccccc1C(=O)Nc1cccc(-c2nc3ccccc3o2)c1,n,n,8.5µM,x,n,n
Nc1ccc2oc(=O)c3ccccc3c2c1,u,u,n,14.1µM,u,u
Cc1ccsc1CN1CCc2nc(Nc3ccccc3)ncc2C1,x,x,12µM,x,x,x
CCc1cccc(CC)c1NC(=O)C1CCC(CNS(=O)(=O)c2cccc3nsnc23)CC1 (stereo unspecified),x,x,n,n,x,x
CC1CC(C)CN(C(=O)C(C)N(C)CC(=O)Nc2ccc(Cl)cc2)C1 (stereo unspecified),u,n,n,x,n,n
CCN1CCN(CCC(=O)Nc2cccc(C)c2)CC1,n,n,n,x,n,n
COc1ccc(OCc2cc(C(=O)NC(C)Cc3cnccn3)no2)c(Cl)c1 (stereo unspecified),u,u,19µM,x,u,u
O=C(COC(=O)CC1CCCC1)Nc1cc2c(cc1Cl)C(=O)c1ccccc1C2=O,u,3.5µM,13µM,u,6.3µM,15µM
CCOC(=O)c1cn2nc(Oc3ccc(C)cc3)ccc2n1,u,n,u,x,u,u
COc1ccc(-c2cn[nH]c2C)cc1,u,n,n,x,n,n
CC(=O)c1cc(NC(=O)c2ccc(C)cc2)c(=O)oc1/C=C/N(C)C,u,n,5.4µM,u,n,n
CCOC(=O)c1ccc2c(c1)N(Cc1ccccc1C)C(=O)c1ccccc1S2=O (stereo unspecified),16µM,n,n,n,n,n
SMILES,ELG1 repair inh,NPC1 prom act,FLuc counter,SMN2 splice up,Rab9 prom act,ELG1 genotoxic
Cc1ccsc1C1C(C#N)=C(N)N(N(C)C)C2=C1C(=O)CC(C)(C)C2 (stereo unspecified),n,n,n,25µM,n,n
CCN(CC)CCNC(=O)c1ccc2c(=O)n3nc(Nc4ccccc4)sc3nc2c1,x,x,n,x,x,x
CCOC(=O)c1cn2nc(N3CCCC3)ccc2n1,u,0.5µM,2.1µM,x,0.32µM,u
COc1cc2nncc(SCc3ccc(Cl)c(Cl)c3)c2cc1OC,x,x,x,n[9.22 µM],x,x
N[C@H](Cc1cnc[nH]1)C(=O)O,x,x,x,n,x,x
Cc1c(C(C)CCCO)oc(=O)c2c1Oc1c(C)c(C(C)C[C@H](C)O)oc(=O)c1C2 (stereo partly specified),n,n,n,x,n,n
